PKM2 inh: qHTS Assay for Inhibitors of Human Muscle isoform 2 Pyruvate Kinase | purified PKM2, ATP generation, Kinase-Glo luminescence | Potency, µM (titrated, usually from 57.5 µM), usual class: inhibitors | 260,000 tested, 0.058% active | AID 1634, 2009 | Pyruvate kinase PKM (Homo sapiens), P14618; active = well fitted inhibition curve with a large enough effect; also: nearly all actives have a fitted effect of over 60% in size
Target sequence (P14618 whole entry, looked up, canonical isoform): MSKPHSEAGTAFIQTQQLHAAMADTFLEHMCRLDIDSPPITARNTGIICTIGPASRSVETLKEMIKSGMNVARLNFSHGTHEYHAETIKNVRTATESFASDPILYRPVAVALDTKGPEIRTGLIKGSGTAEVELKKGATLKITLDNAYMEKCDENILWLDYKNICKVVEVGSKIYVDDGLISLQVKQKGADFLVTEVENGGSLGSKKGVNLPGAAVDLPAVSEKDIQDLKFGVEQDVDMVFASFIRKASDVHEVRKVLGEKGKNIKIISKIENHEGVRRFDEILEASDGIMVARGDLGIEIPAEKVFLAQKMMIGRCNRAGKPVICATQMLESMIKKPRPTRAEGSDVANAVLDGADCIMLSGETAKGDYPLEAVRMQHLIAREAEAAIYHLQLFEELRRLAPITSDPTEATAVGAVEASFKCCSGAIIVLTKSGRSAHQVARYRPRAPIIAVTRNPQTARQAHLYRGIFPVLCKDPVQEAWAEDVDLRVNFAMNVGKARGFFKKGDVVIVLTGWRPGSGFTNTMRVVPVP
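Enzyme run at intermediate activity with final 0.1 mM ADP, 0.5 mM PEP (50 mM imidazole pH7.2, 50 mM KCl, 7 mM MgCl2), incubated 1 h at r.t. ATP formed read by Kinase-Glo luminescence, normalized to no-enzyme (full inhibition) and uninhibited wells.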
A number is an active result; - = inactive. This is one part of a sample in which hits are shown more often than they occur.

SMILES	PKM2 inh
COc1ccc(CNC(=O)COC(=O)c2cc(-c3cccs3)nc3ccccc23)cc1OC	-
O=C(Nc1ccc2c(c1)OCCO2)c1ccccn1	14µM
C=Cc1ccc2c(c1)N(C)C(=C)S2	-
Cc1ccc(/C=C2/NC(=O)N(c3ccccc3)C2=O)o1	-
CCN1/C(=C/c2ccc3ccccc3[n+]2CC)C=Cc2ccccc21	14µM
O=c1[nH]c(C(F)(F)F)nc2ccccc12	-
O=C(Nc1ccc2oc(-c3ccccc3F)nc2c1)c1ccc2c(c1)OCCO2	-
Cc1cccc(NS(=O)(=O)c2ccc3c(c2)oc(=O)n3C)c1C	-
N/C(=N\OC(=O)c1ccc(Cl)cc1)c1ccccn1	7.1µM
Cc1cc2c(cc1S(=O)(=O)Nc1cccc(F)c1)n(C)c(=O)c(=O)n2C	-
Cc1nc2sccn2c(=O)c1S(=O)(=O)Nc1cccc(Cl)c1C	-
CCN(CC(=O)NCc1ccc(F)cc1)C(=O)/C=C/c1ccco1	-
Cc1nn(-c2nc3ccccc3[nH]2)c(=O)c2ccccc12	16µM
CCCCC(=O)OCC(=O)Nc1ccc(SC(F)F)cc1	-
Cc1cc(NC(=O)C2CCCCC2)ncc1NC(=O)c1ccccn1	-
CCOC(=O)CC(=O)Nc1ccsc1C(N)=O	-
CC(C)C(C)NC(=O)COc1ccc(S(=O)(=O)N2CCOCC2)cc1Cl (stereo not drawn)	-
O=S(=O)(c1c(F)cccc1F)N1CCN(C(=S)NCc2ccc3c(c2)OCO3)CC1	-
COCCn1c(-c2ccccc2)cnc1SCC(=O)Nc1cccc2ccccc12	-
CC(/C=C/c1ccco1)=N\NC(=O)COc1ccc(C)c(C)c1	-
Cc1ccc(NC(=O)c2cc(N3C(=O)C=CC3=O)ccc2Cl)cc1C	-
Cc1nc(N=Nc2ccc(O)cc2)n[nH]1	13µM
CC(=O)Nc1nnc(-c2ccccn2)o1	-
O=C(NCc1nc(-c2ccc(C(F)(F)F)cc2)no1)Nc1ccc(OC(F)(F)F)cc1	-
C/C(=N\Nc1ccc(S(N)(=O)=O)cc1[N+](=O)[O-])c1ccco1	-
SMILES	PKM2 inh
COc1ccc(C(=O)NNC(=O)c2ccccn2)cc1	3.5µM
CN(C)c1ccc(/C=N/NC(=O)c2ccnn2C)cc1	7.9µM
Cc1cccc(NC(=O)c2cc([N+](=O)[O-])ccc2NCC2CCCO2)n1 (stereo not drawn)	-
Cc1cccc(NC(=O)c2onc3c2CCCC3)n1	13µM
COC(=O)c1cc2c(C(F)(F)F)nn(C)c2s1	-
CCN1C(=O)N/C(=C/c2ccc(C)o2)C1=O	-
COc1ccc(S(=O)(=O)N(C)C)cc1NCC(=O)Nc1ccc(Br)c(C)c1	-
CS(=O)(=O)c1ccc(C(=O)NCCN2C(=O)S/C(=C\c3cccnc3)C2=O)cc1[N+](=O)[O-]	-
O=C(NCc1nnc2c(C(F)(F)F)cc(Cl)cn12)c1ccco1	-
CC(C)(C)NC(=S)N/N=C\c1ccc(-c2ccc([N+](=O)[O-])cc2)o1	-
COc1cc(C(=O)N2CCN(S(=O)(=O)c3ccc(F)cc3)CC2)cc(OC)c1OC	-
Cc1ccc(Nc2cc(C)c3c(O)cccc3n2)cc1C	-
CCOC(=O)C1=C(C)N(C)C(=O)NC1c1cccc2ccccc12 (stereo not drawn)	-
Cc1ccc(C=C2C(=O)c3ccccc3C2=O)o1	14µM
Cc1ccc(C2/C(=C(\O)c3ccc4c(c3)OCCO4)C(=O)C(=O)N2CCCN(C)C)o1 (stereo not drawn)	-
CC(C)C(NC(=O)c1ccc(C(C)(C)C)cc1)C(=O)Nc1cccc(S(N)(=O)=O)c1 (stereo not drawn)	-
COc1cccc(-c2nc(-c3ccccn3)no2)c1	14µM
COc1cccc(NC(=O)CSc2nnc3cc(C)nc(N)n23)c1	-
Cc1cccc(NS(=O)(=O)c2cc3c(cc2C)n(C)c(=O)c(=O)n3C)c1	-
c1ccc(-c2noc(-c3ccc4c(c3)OCO4)n2)nc1	8.9µM
CCOC(=O)C(Cc1ccccc1)C(=O)Nc1nccs1 (stereo not drawn)	-
COc1ccc2nc(NC(=O)c3ccoc3C)sc2c1	16µM
Cc1cc2nnc(SCC(=O)Nc3ccc(Cl)cc3)n2c(N)n1	-
COCCn1c(N)c(C(=O)NS(=O)(=O)c2ccc(C)cc2)c(=O)[nH]c1=O	-
O=C(Nc1cc([N+](=O)[O-])ccc1N1CCCC1)c1ccco1	-
SMILES	PKM2 inh
Cc1ccc(CNC(=O)[C@H]2C[C@@H]2[C@H](NP(=O)(c2ccccc2)c2ccccc2)c2ccccc2)o1	-
Cc1ccc(C)c(NS(=O)(=O)c2c(C)nc3sccn3c2=O)c1	-
Nc1cc2c(cc1O)CCCC2	-
COc1ccc(OC)c2c(C)c(C)[nH]c12	-
Cc1cc(-c2csc(NC(=O)c3ccc(=O)[nH]c3)n2)c(C)n1Cc1ccco1	-
CCOc1ccccc1NC(=S)N1CCN(c2ccccc2F)CC1	-
COc1cccc(-c2nnc(SCC(=O)Nc3cc(C)on3)o2)c1	-
Cn1c(OCc2cccnc2)nc2c1c(=O)n(Cc1ccc(F)cc1)c(=O)n2C	-
Cc1ccsc1/C=N/Nc1nc(=O)[nH]nc1C	14µM
O=C(Nc1ccc(N2CCOCC2)c(Cl)c1)c1ccc(-n2cnnc2)cc1Cl	-
COc1cccc2nc3cc(C)c(C)cc3nc12	14µM
Cc1cccc(NS(=O)(=O)c2ccc3oc(=O)ccc3c2)c1C	-
CCCCNC(=O)Nc1ccnn1C1CCCCC1	-
O=[N+]([O-])c1ccc2c(OCc3nnc(-c4ccccc4Br)o3)ncnc2c1	-
COc1ccc(OCC(=O)N2CCN(S(=O)(=O)c3ccc(Cl)cc3)CC2)cc1	-
Cc1ccc(-c2cc(C(=O)Nc3ccccn3)c3ccccc3n2)o1	-
O=C(Nc1ccc(N2CCCCC2)cc1)c1ccccn1	16µM
CC(C)(C)CN1CCNC(=O)C1CC(=O)NCCc1ccccc1F (stereo not drawn)	-
Cc1cc(NC(=O)CSc2nc3c(cc2C#N)CCCC3)no1	-
CCOc1cccc2c1OC(c1cc(OC)c(OC)c(OC)c1)N1N=C(c3ccc(C)o3)CC21 (stereo not drawn)	-
Cc1c(F)cccc1NS(=O)(=O)c1ccc(OCCNS(C)(=O)=O)cc1	-
O=C(N1CCOCC1)N1CCN(S(=O)(=O)c2ccc(F)cc2)CC1	-
Cc1ccc2nc(-c3ccccc3)cn2c1	14µM
Cc1c(F)cccc1NS(=O)(=O)c1ccc2c(c1)NC(=O)CO2	-
COc1ccc2nc(C)cc(Nc3ccc(C)cc3)c2c1	-
SMILES	PKM2 inh
CCc1ccnc(NC(=O)NS(=O)(=O)c2ccc(C)cc2)c1	-
Cc1nc(-c2ccc(Cl)cc2)sc1C1(C)CC(c2ccc(F)cc2)=NO1 (stereo not drawn)	-
CNCc1nc2ccccc2[nH]1	-
O=C(Cn1nnc(-c2ccc3c(c2)OCO3)n1)NCc1ccccc1	-
C[C@H](NC(=O)[C@@H]1CCC(=O)N1Cc1ccco1)c1ccccc1	-
COc1ccc(C(=O)Nc2c(C)cc(C)cc2C)cc1OC	-
COc1cc(NC(=O)CSc2nnc3c(n2)[nH]c2ccc(S(=O)(=O)NC(C)C)cc23)cc(OC)c1OC	-
COc1cccc(CNc2ccc([N+](=O)[O-])cc2Cl)c1O	-
O=C(CSc1ccc(-c2cccnc2)nn1)Nc1ccc(F)c(F)c1	-

From PubChem BioAssay
